Structures are written as SMILES. Screen size: about 2,400 compounds; about 2,400 (100%) were called active.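 The calls were made as follows: active = ratio percent of control, averaged over triplicates, above buffer control mean plus 5 SD (cut at about 64% in these data); inactive = the rest.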 The set was probably picked from earlier hits. A selection follows.

For this test, the target named is Potassium channel subfamily K member 3 (Homo sapiens) (UniProt O14649). The experiment in a line: retest of human KCNK3 channel inhibitors, confirmation, CHO cells, FluxOR thallium flux, triplicate (AID 651638).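 Also: ratio is the fluorescence rise from min to max over baseline after thallium stimulus.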 Conditions: FluxOR fluorescence, at 10 µM, stronger effect = higher value, 0% buffer, 100% carvedilol maximal block.
Chain of Potassium channel subfamily K member 3 (Homo sapiens) (O14649 whole entry, looked up): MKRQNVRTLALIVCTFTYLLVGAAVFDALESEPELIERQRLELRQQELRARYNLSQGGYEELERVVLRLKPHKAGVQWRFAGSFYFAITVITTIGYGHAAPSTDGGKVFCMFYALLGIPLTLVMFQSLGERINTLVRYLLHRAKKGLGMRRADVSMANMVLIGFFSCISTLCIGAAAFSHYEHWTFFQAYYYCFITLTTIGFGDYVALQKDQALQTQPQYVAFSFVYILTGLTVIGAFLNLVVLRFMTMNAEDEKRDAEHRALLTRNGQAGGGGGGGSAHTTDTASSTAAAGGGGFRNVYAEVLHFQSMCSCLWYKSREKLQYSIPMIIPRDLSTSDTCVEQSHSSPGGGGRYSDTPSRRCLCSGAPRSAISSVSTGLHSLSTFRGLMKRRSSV
As for `COc1ccc2c(c1)C(c1cccs1)=NNC(c1cccnc1)=N2`, the ratio percent of control was 73.3% (active).
The same measure for `COc1cc(Cl)c(S(=O)(=O)N2CCN(Cc3ccc4c(c3)OCO4)CC2)cc1Cl`: 107% (active); for `O=C(Nc1cccc(Cl)c1)Nc1ccccc1NS(=O)(=O)c1cccs1`: 138% (active); for `CCC(C)(C)n1nnnc1C(c1cccs1)N1CCN(c2nc3ccccc3s2)CC1` (configuration not stated): 112% (active).
The same measure for `Cc1ccc(NC(=O)c2cc([N+](=O)[O-])ccc2Cl)c(O)c1`: 119% (active); for `Cc1nc(N2CCOCC2)c2c(C)c(C(=O)Nc3ccc(C(F)(F)F)cc3)sc2n1`: 136% (active).
The same measure for `CCCC(=O)Nc1ccc(Cl)c(NC(=O)c2ccc(Br)o2)c1`: 92.7% (active); for `COc1ccc(CN(C)C(=O)c2cc(-c3ccc(C)cc3C)nc3ccccc23)c(OC)c1OC`: 129% (active); for `COc1ccccc1C(c1nnnn1C(C)(C)C)N1CCN(Cc2ccccc2)CC1` (configuration not stated): 109% (active).
`CC(=O)N(C1=C(Cl)C(=O)c2ccccc2C1=O)c1ccc(C(=O)O)cc1`: the ratio percent of control is 136% (active).
With `S=C(Nc1cccc(Br)c1)N1CCn2cccc2C1c1cccnc1` (configuration not stated) the figure was 79.7% (active); with `Cc1cccc(-c2nc3ccc(C(=O)NCCN4CCN(C)CC4)cc3nc2-c2cccc(C)c2)c1`, 106% (active); with `CN(CCC(=O)Nc1cc(S(=O)(=O)N(C)C)ccc1Cl)CC(=O)Nc1ccc(F)cc1`, 118% (active).
In the case of `O=C(N/N=C/c1cccc(OCc2ccccc2)c1)c1ccc(Br)o1`, the ratio percent of control was 116% (active).
With `[O-][n+]1ccc(OCc2ccccc2)cc1` the figure was 73% (active); with `C=CCc1cc(S(=O)(=O)c2ccc(O)c(CC=C)c2)ccc1O`, 106% (active); with `COCCNc1cc(-c2ccccc2)nc2cc(-c3cccc(F)c3)nn12`, 130% (active).
With `O=C1c2ccccc2C2=Nc3ccccc3SC(c3ccccc3F)C12` (configuration not stated) the figure was 128% (active).
For the compound `COc1ccc(C(C)=O)cc1COc1ccc(Cl)c(C)c1`, the ratio percent of control is 117% (active).
For `COc1ccc(CCNC(=O)c2ccccc2OCc2ccccc2)cc1`, the ratio percent of control was 101% (active).
The same measure for `CC(C)c1cc(C(=O)N/N=C/c2ccoc2)c(O)c(C(C)C)c1`: 123% (active); for `CC(Oc1cccc(NC(=O)c2cccs2)c1)C(=O)c1ccccc1` (configuration not stated): 103% (active).
Regarding `COc1ccc(C2Nc3ccccc3C(=O)N2Cc2ccccc2)cc1Cn1nnc2ccccc21` (configuration not stated), the ratio percent of control was 110% (active).
As to `COC(=O)c1ccc(COC(=O)C2CCN(S(=O)(=O)c3c(Cl)cccc3Cl)CC2)o1`, the ratio percent of control is 85.3% (active).
`Cc1nonc1C1CCCN1C(=O)c1cc(COc2cccc(C(F)(F)F)c2)on1` (configuration not stated): the ratio percent of control is 87.3% (active).
For `O=C(Nc1cccc(S(=O)(=O)Nc2ccc(Cl)cc2)c1)c1ccc2c(c1)OCCO2`, the ratio percent of control is 105% (active).
With `CN1CCc2ccccc2C1Cc1ccccc1NC(=O)c1sc2ccccc2c1Cl` (configuration not stated) the figure was 114% (active); with `Cc1ccc(NC(=S)N2CCCC(c3ccccc3)=N2)cc1`, 97.7% (active); with `CCCCCCCCCCOC(=O)Cn1c(COc2cccc(OC)c2)[n+](C)c2ccccc21`, 119% (active).
With `CSc1nccc(NC(=O)c2ccc(C(C)(C)C)cc2)n1` the figure was 116% (active).
With `CS/C(=C\C(=O)c1ccco1)Nc1ccccc1Cl` the figure was 95% (active).
As to `CCc1ccc2nc3sc(C(=O)Nc4nnc(CC)s4)c(N)c3cc2c1`, the ratio percent of control was 116% (active).
In the case of `COc1ccccc1N1CCN(/N=C\C(Br)=C\c2ccccc2)CC1`, the ratio percent of control was 89.7% (active).
For the compound `O=C(NCCc1c[nH]c2ccccc12)c1cccc(Br)c1`, the ratio percent of control was 118% (active).
The same measure for `N#Cc1ccc(S(=O)(=O)NCC(=O)OCC(=O)NCCc2ccccc2)cc1`: 63% (active).
As for `Oc1ccc(/C=N/Nc2nc(-c3ccccc3F)nc3ccccc23)c(O)c1`, the ratio percent of control was 93.3% (active).
As to `CCc1cc(C(c2ccccc2OC)N2CCOCC2)c(NC(=O)c2ccccc2)s1` (configuration not stated), the ratio percent of control was 102% (active).
With `O=C(NCCc1ccccc1)c1ccc2c(c1)N(Cc1ccccc1)CCS2` the figure was 108% (active); with `CCn1ncc(Br)c1C(=O)Nc1cc(C)ccc1F`, 87.3% (active); with `C=CCN(N=Nc1cccc([N+](=O)[O-])c1)c1cccc([N+](=O)[O-])c1`, 109% (active).
The same measure for `Cc1cc(OCCCCOc2ccc(C#N)cc2)ccc1[N+](=O)[O-]`: 119% (active).
The same measure for `CCCCCCCCCCCCN1C(=O)CSC1c1cccnc1` (configuration not stated): 125% (active).
In the case of `COc1cccc(NC(=S)N(CCc2c(C)[nH]c3ccccc23)Cc2ccco2)c1`, the ratio percent of control was 113% (active).
The same measure for `Cc1cc(NC(=O)Nc2ccc(Cl)cc2)n(-c2ccccc2)n1`: 100% (active); for `CC(=O)Nc1cccc(OCC(=O)/C=C2\N(C)c3ccccc3C2(C)C)c1`: 124% (active); for `Cc1ccc(S(=O)(=O)NCc2cn3ccsc3n2)c(C)c1`: 64% (active).
With `CC(Sc1nc2ccccc2c(=O)n1Cc1ccco1)C(=O)c1ccccc1` (configuration not stated) the figure was 97% (active).
The same measure for `Cc1cc(C)c(C#N)c(SCc2ccc3c(c2)OCO3)n1`: 137% (active); for `Cc1ccc(NC(=O)COC(=O)CNC(=O)c2ccc(Cl)cc2Cl)cc1S(=O)(=O)N1CCOCC1`: 89% (active).
In the case of `N#Cc1cccc(NC(=O)COC(=O)c2ccccc2C(=O)c2ccc(Cl)c([N+](=O)[O-])c2)c1`, the ratio percent of control is 135% (active).
The same measure for `Cc1nc2ccccc2cc1OCc1ccc(F)cc1`: 134% (active); for `Clc1cccc(-c2nc(NCC3CCCO3)c3ccccc3n2)c1` (configuration not stated): 130% (active); for `COc1cccc(CNc2nc(C(F)(F)F)nc3ccccc23)c1`: 125% (active).
With `CCCCC(=O)Nc1ccccc1N1CCN(c2ccc(F)cc2)CC1` the figure was 102% (active); with `Cc1cc(C)c(S(=O)(=O)c2ccccc2)c(OC(=O)c2c(F)cccc2Cl)n1`, 78% (active); with `O=C(CC1NCCc2ccccc21)Nc1cccc(Cl)c1` (configuration not stated), 115% (active).
With `O=C(CSc1nc(Nc2ccccc2)nc(N2CCOCC2)n1)Nc1cc(Cl)ccc1O`, the ratio percent of control is 127% (active).

The values are drawn from PubChem BioAssay AID651638 (Johns Hopkins Ion Channel Center, 2012).
